Measurements reported in PubChem BioAssay (NCI).
About 79,000 compounds went through this panel and 15% of them were active in at least one assay; those are over-represented in the sample as a whole. Calls of active or inactive are those of the source. Cut-off read from the data, not from the text of the source: active = growth inhibition above about 70%; inactive = the rest.

Key:
[1] = NCI Yeast Anticancer Drug Screen. Data for the rad50 strain (AID 155);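 note: 0% = growth of vehicle-only cultures of the same strain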; settings: S. cerevisiae rad50 strain growth inhibition, hits give high values
Procedure, shortened: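 Inhibition values express reduced yeast growth in compound-treated cultures relative to vehicle-treated controls.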

[2] = NCI Yeast Anticancer Drug Screen. Data for the mec2-1 strain (AID 157); settings: S. cerevisiae mec2-1 strain, hits give high values
Procedure, shortened: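 mec2-1 yeast strain, carrying an alteration in DNA damage repair or cell cycle control, was exposed to compounds; growth inhibition was measured relative to vehicle-treated controls.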

[3] = NCI Yeast Anticancer Drug Screen. Data for the sgs1 mgt1 strain (AID 161);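 note: 0% = growth of cultures given vehicle only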; settings: S. cerevisiae sgs1 mgt1 strain, hits give high values
Procedure, shortened: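 Percent growth inhibition was derived by comparing compound-exposed mutant yeast with vehicle-exposed cultures. The strain carries alterations in DNA damage repair.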

[4] = NCI Yeast Anticancer Drug Screen. Data for the cln2 rad14 strain (AID 165);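 note: 0% = growth equal to vehicle treated cultures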; settings: S. cerevisiae cln2 rad14 strain, hits give high values
Procedure, shortened: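 Yeast carrying cln2 and rad14 alterations (cell cycle control and DNA damage repair) were exposed to compounds. Growth inhibition was measured against vehicle-treated controls.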

[5] = NCI Yeast Anticancer Drug Screen. Data for the bub3 strain (AID 167); settings: S. cerevisiae bub3 mutant strain, hits give high values
Procedure, shortened: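 Steps: expose the mutant yeast strain to compound; grow alongside vehicle-treated cultures; measure growth; express inhibition against the vehicle cultures.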

[6] = NCI Yeast Anticancer Drug Screen. Data for the mlh1 rad18 strain (AID 175); settings: S. cerevisiae mlh1 rad18 strain growth inhibition, hits give high values
Procedure, shortened: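 Growth inhibition of the yeast strain was measured after compound exposure and expressed relative to vehicle-treated controls. The strain carries defined defects in DNA damage repair.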

[7] = at 5.0 µM (retest, dose inferred, filed as 0.5)
[8] = at 50.0 µM (retest, dose inferred, filed as 5.0)

Measured: growth inhibition

CN(C)CCCNCC(=O)Nc1ccc(S(=O)(=O)c2ccc(NC(=O)CNCCCN(C)C)cc2)cc1
active: [1]; [8] 92% | [1]; at 50.0 µM 95.2% | [2]; [8] 97% | [3]; [8] 95% | [3]; at 50.0 µM 97.2% | [4]; at 50.0 µM 78.1% | [5]; [8] 89% | [6]; [8] 96% | [6]; at 50.0 µM 90.2%
inactive: [1]; [7] 2% | [2]; [7] -2% | [2]; at 50.0 µM 58.7% | [3]; [7] -11% | [4]; [7] 7% | [4]; [8] 66% | [5]; [7] 2% | [5]; at 50.0 µM 30.2% | [6]; [7] 3%

COc1ccc2c(c1)CC/C(=C\c1ccc(OCCN(C)C)cc1)C2=O
inactive: [1]; [7] 12% | [1]; [8] 19% | [1]; at 50.0 µM 40.2% | [2]; [7] 2% | [2]; [8] 15% | [2]; at 50.0 µM 48.8% | [3]; [7] 8% | [3]; [8] 33% | [3]; at 50.0 µM 44.8% | [4]; [7] 8% | [4]; [8] -3% | [4]; at 50.0 µM 15.4% | [5]; [7] 12% | [5]; [8] 25% | [5]; at 50.0 µM 20.4% | [6]; [7] 6% | [6]; [8] 28% | [6]; at 50.0 µM 57%

CCCCC(O)(c1ccc2nc(NC(=O)OC)[nH]c2c1)c1cccs1 (stereo not given)
inactive: [1]; [7] -7% | [1]; [8] 58% | [1]; at 50.0 µM 7.8% | [2]; [7] -4% | [2]; [8] 62% | [3]; [7] -4% | [3]; [8] 69% | [3]; at 50.0 µM 49.5% | [4]; [7] -15% | [4]; [8] 10% | [4]; at 50.0 µM 36% | [5]; [7] -8% | [5]; [8] 41% | [5]; at 50.0 µM 35.5% | [6]; [7] -5% | [6]; [8] 62%
active: [2]; at 50.0 µM 74.8% | [6]; at 50.0 µM 94.5%

Cc1cccc(Cl)c1NC(=S)Nc1cccc(C(F)(F)F)c1
inactive: [1]; [7] -4% | [1]; [8] 2% | [2]; [7] 2% | [2]; [8] 8% | [3]; [7] 10% | [3]; [8] 1% | [4]; [7] 24% | [4]; [8] 23% | [5]; [7] 20% | [5]; [8] 9% | [6]; [7] -21% | [6]; [8] 17%
active: [1]; at 50.0 µM 88.8% | [2]; at 50.0 µM 89.4% | [3]; at 50.0 µM 92.3% | [4]; at 50.0 µM 88.3% | [5]; at 50.0 µM 89.6% | [6]; at 50.0 µM 86.2%

CN(C(=O)C(Cl)Cl)c1ccc(-c2csc(-c3ccccc3)n2)cc1
active: [4]; at 50.0 µM 95.8% | [5]; at 50.0 µM 97%
inactive: [1]; [7] 5% | [1]; [8] 12% | [1]; at 50.0 µM 12.9% | [2]; [7] 10% | [2]; [8] -1% | [2]; at 50.0 µM 33.9% | [3]; [7] 6% | [3]; [8] 20% | [3]; at 50.0 µM -7.4% | [4]; [7] -2% | [4]; [8] -3% | [5]; [7] 2% | [5]; [8] 22% | [6]; [7] 4% | [6]; [8] 7% | [6]; at 50.0 µM 22.4%

O=C1C(Cl)=C(Nc2cc(Cl)ccc2Cl)C(=O)c2ccccc21
inactive: [1]; [7] 45% | [1]; at 50.0 µM 2.45% | [2]; [7] 63% | [3]; [7] 68% | [4]; [7] 20% | [6]; [7] 64%
active: [1]; [8] 99% | [2]; [8] 98% | [2]; at 50.0 µM 97.9% | [3]; [8] 100% | [3]; at 50.0 µM 98.7% | [4]; [8] 95% | [4]; at 50.0 µM 78.8% | [5]; [7] 96% | [5]; [8] 99% | [5]; at 50.0 µM 99.5% | [6]; [8] 98% | [6]; at 50.0 µM 99.5%

COS(=O)c1cc(Cl)cc(Cl)c1OC(=O)CSSCC(=O)Oc1c(Cl)cc(Cl)cc1S(=O)OC (stereo not given)
inactive: [4]; [7] 60%
active: [1]; [7] 87% | [1]; [8] 99% | [1]; at 50.0 µM 98.8% | [2]; [7] 85% | [2]; [8] 99% | [2]; at 50.0 µM 99.3% | [3]; [7] 95% | [3]; [8] 99% | [3]; at 50.0 µM 99% | [4]; [8] 98% | [4]; at 50.0 µM 99.3% | [5]; [7] 92% | [5]; [8] 98% | [5]; at 50.0 µM 98.9% | [6]; [7] 84% | [6]; [8] 99% | [6]; at 50.0 µM 99%

Cc1cc2c(=O)[nH]c(N)nc2nc1C
inactive: [1]; [7] -7% | [1]; [8] 11% | [1]; at 50.0 µM -9.45% | [2]; [7] 1% | [2]; [8] -15% | [2]; at 50.0 µM -17.5% | [3]; [7] -13% | [3]; [8] -13% | [3]; at 50.0 µM -25% | [4]; [7] -2% | [4]; [8] -5% | [4]; at 50.0 µM 15.1% | [5]; [7] -5% | [5]; [8] 3% | [5]; at 50.0 µM -8.85% | [6]; [7] -21% | [6]; [8] -2% | [6]; at 50.0 µM -21.5%

COc1ccc(-c2n[nH]c(C(F)(F)F)c2N=NN(C)C)cc1OC
active: [1]; [7] 97% | [1]; [8] 98% | [1]; at 50.0 µM 98.9% | [2]; [7] 99% | [2]; [8] 99% | [2]; at 50.0 µM 99.5% | [3]; [7] 99% | [3]; [8] 99% | [3]; at 50.0 µM 99.4% | [4]; [7] 99% | [4]; [8] 99% | [4]; at 50.0 µM 99.4% | [5]; [7] 99% | [5]; [8] 99% | [5]; at 50.0 µM 99.4% | [6]; [7] 99% | [6]; [8] 99% | [6]; at 50.0 µM 99.6%

O=C1CCC(Cc2ccc(I)cc2)C(=O)N1 (stereo not given)
inactive: [1]; [7] -5% | [1]; [8] 3% | [1]; at 50.0 µM -2.9% | [2]; [7] 1% | [2]; [8] 6% | [2]; at 50.0 µM -12.7% | [3]; [7] -11% | [3]; [8] 68% | [3]; at 50.0 µM 66.3% | [4]; [7] -5% | [4]; [8] 7% | [4]; at 50.0 µM -63.8% | [5]; [7] -6% | [5]; [8] -5% | [5]; at 50.0 µM -54.2% | [6]; [7] -6% | [6]; [8] 1% | [6]; at 50.0 µM -4.6%
